Laboratory results as given in PubChem BioAssay (NCATS).
Records with an inconclusive call do not appear. Entries that show only a call come without a potency. The source made the active and inactive calls. Calls come from the whole dose curve; as a rule, active = well fitted inhibition curve with a large enough effect; inconclusive = small, poorly fitted or top-dose-only effect; inactive = flat fitted curve, though single readings scatter.

These compounds were tested against Phospholipid hydroperoxide glutathione peroxidase GPX4 (Homo sapiens) (UniProt P36969) (assay: Primary qHTS Assay for Inhibitors of Recombinant Selenoprotein Glutathione Peroxidase 4 (GPX4) (AID 1845192; note: nearly all actives have a fitted effect of over 65% in size)). Details: recombinant GPX4, GR-coupled NADPH fluorescence, 15 min; series mostly up to 50 µM.
Phospholipid hydroperoxide glutathione peroxidase GPX4 (Homo sapiens), sequence (P36969 whole entry, looked up): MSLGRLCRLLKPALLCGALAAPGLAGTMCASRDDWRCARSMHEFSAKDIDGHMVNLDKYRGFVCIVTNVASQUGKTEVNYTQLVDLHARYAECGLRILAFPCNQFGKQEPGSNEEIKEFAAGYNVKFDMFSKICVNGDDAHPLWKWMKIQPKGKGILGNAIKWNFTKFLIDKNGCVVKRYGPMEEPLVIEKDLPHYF
Procedure, shortened: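 Steps: GPX4 plus compound, 30 min RT; add GR/GSH/NADPH master mix; start with cumene hydroperoxide; read 340/450 nm fluorescence at 0 and 15 min. Finals were 200 nM GPX4, 1 mM GSH, 0.5 mM CHP, 0.5 mM NADPH, 100 nM GR.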

Compound	Potency
CC(C)(O)c1ccc2c(c1)C(O)CC1C(C)(C(=O)O)CCCC21C (stereo not given)	inactive
CCC(=O)N[C@@H]1Cc2ccccc2[C@H](c2ccccc2)C1	inactive
CC(=O)NCCCCn1c2c(c3ccccc31)C(=O)NCC2	inactive
CC(=O)OC[C@@]12[C@H](O)C[C@@H](C)[C@]3(C[C@@H](c4ccoc4)OC3=O)[C@H]1C[C@H](O)C[C@]21CO1	inactive
CC(C)C1=CCC(C)(O)C(OC2OC(CO)C(O)C(O)C2O)C1 (stereo not given)	inactive
CC(C)C(=O)O[C@@H]1[C@@H](O)[C@@H](O[C@H]2O[C@H](CO)[C@@H](O)[C@H](O)[C@H]2O)O[C@H](CO)[C@H]1O	inactive
CC(C)C1(O[C@@H]2O[C@H](CO)[C@@H](O)[C@H](O)[C@H]2O)CC=C(CO)CC1 (stereo not given in full)	inactive
O=C(COc1ccc(Cl)cc1)NC1CCC(NC(=O)COc2ccc(Cl)cc2)CC1 (stereo not given)	inactive
CC1(C)CC2C(O)C3=C(CC(C)(O)C2C1)C(=O)OC3O (stereo not given)	inactive
COc1cccc2c1CCC[C@H]2CN(C)CCc1ccc2ccoc2c1	inactive
C=C(C)[C@H]1C[C@@H](O)C(=C)CC[C@@H](O)C(=C)[C@@H](O)C1	inactive
CC1(C)O[C@@]2(C)CC[C@@H]1C[C@@H]2OC1OC(CO)C(O)C(O)C1O (stereo not given in full)	inactive
O=C(/C=C/c1ccc(O)cc1)OC[C@H]1O[C@@H](OC(=O)/C=C/c2ccccc2)[C@H](O)[C@@H](O)[C@@H]1O	inactive
Cc1ncc([N+](=O)[O-])n1CC(O)CN1CCOCC1 (stereo not given)	inactive
CC(CO[C@@H]1O[C@H](COC(=O)/C=C/c2ccc(O)c(O)c2)[C@@H](O)[C@H](O)[C@H]1O)C1(O)COC(=O)C1 (stereo not given in full)	inactive
